Measured values from PubChem BioAssay (NCI).
Compounds without any hit were thinned out: in the full panel of roughly 83,000, 20% have a hit.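 Cell lines were cultured in 96-well plates, exposed to a single compound concentration, and assessed for percent growth 48 hours later.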 Calls of active or inactive are those of the source. The calls were made as follows: active = growth percent below 10; inactive = the rest.

Key:
Assay in all cases: NCI-60 one-dose screen, 48 h (100 = growth as untreated, 0 = no growth, -100 = all killed)
Details in all cases: 10 µM unless noted
[1] = system: DU-145 prostate
[2] = system: MALME-3M melanoma
[3] = system: MDA-MB-231 breast
[4] = system: RXF 393 renal
[5] = system: SF-268 CNS
[6] = system: SF-539 CNS
[7] = system: UACC-257 melanoma
[8] = system: M14 melanoma
[9] = system: HCT-15 colon
[10] = system: HT29 colon
[11] = system: SNB-75 CNS
[12] = system: SNB-19 CNS
[13] = system: U251 CNS
[14] = system: PC-3 prostate
[15] = system: SK-MEL-5 melanoma
[16] = system: UACC-62 melanoma
[17] = system: LOX IMVI melanoma
[18] = system: SK-MEL-28 melanoma
[19] = system: SF-295 CNS
[20] = system: K-562 leukemia

Measured: growth

CCCCCNCCCCCNc1cc(OC)cc2cccnc12
inactive: [1] 104% | [2] 60.2% | [3] 88.8% | [4] 68.3% | [5] 95.6% | [6] 87.8% | [7] 101% | [8] 87.3% | [9] 88.6% | [10] 64.2% | [11] 61.7% | [12] 94.1% | [13] 79.8% | [14] 69.6% | [15] 31.1% | [16] 75.3% | [17] 95.5% | [18] 91.9%

Nc1ncnc2c1N=C(c1ccc(F)cc1)CC(c1sc(Cl)nc1Cl)N2 (configuration not stated)
inactive: [1] 98.8% | [2] 111% | [3] 88.2% | [4] 78.3% | [5] 85.4% | [19] 95.8% | [6] 85.7% | [7] 91% | [8] 109% | [9] 102% | [10] 92.2% | [11] 74% | [12] 92.9% | [13] 84.7% | [14] 79.5% | [16] 94.5% | [17] 93% | [18] 102%

CCCCCCCCCCC(C(O)c1ccccc1)N1CCCCC1 (configuration not stated)
inactive: [1] 64.5% | [5] 68.4% | [6] 27.3% | [9] 16.8% | [11] 63.1% | [12] 43.7% | [14] 25.7%
active: [20] 3.31% | [3] 9.66% | [4] -22.3% | [7] -1.19% | [8] -63.8% | [10] -10.5% | [15] -94.3% | [16] -9.77% | [17] -30.5% | [18] -15.9%

COc1ccc(CCN2COc3c([C@@H](C)CCC=C(C)C)ccc(C)c3C2)cc1OC
active: [10] 8.29%
inactive: [20] 13.1% | [2] 48% | [3] 57% | [4] 63.9% | [19] 43.1% | [6] 80.5% | [7] 48.1% | [8] 11.5% | [9] 29.5% | [11] 62.8% | [12] 83.3% | [13] 49.8% | [14] 47.6% | [15] 18.2% | [16] 65.5% | [17] 64.3% | [18] 69.4%

CCCCCCCCCCCCCCCC1=NCC[N+]1(CCO)CCO
inactive: [2] 108% | [3] 36.7% | [4] 34.9% | [19] 76.7% | [6] 73.3% | [7] 102% | [9] 31.9% | [10] 12.4% | [11] 46.9% | [12] 97.6% | [13] 39.4% | [14] 32.1% | [15] 89.6% | [16] 76.2% | [18] 115%
active: [20] 1.44% | [8] 7.86% | [17] 5.42%

O=C(O)c1cn(-c2ccccc2)nc1-c1ccc(O)cc1
inactive: [20] 100% | [2] 105% | [3] 95.7% | [4] 108% | [19] 92.8% | [6] 101% | [7] 85.1% | [8] 91.8% | [9] 98.4% | [10] 94.7% | [11] 86.1% | [12] 97.4% | [13] 96.4% | [14] 91.2% | [15] 106% | [16] 90.8% | [17] 91.7% | [18] 101%

COc1cc(C2=NOC(c3cc(OC)c(OC)c(OC)c3)C2)ccc1OCCCCOc1cc2c(cc1OC)C(=O)N1CCC[C@H]1C=N2 (some centres not stated)
inactive: [3] 12.3% | [19] 13.4% | [7] 13.7%
active: [20] 7.5% | [2] -72.2% | [4] -79% | [5] -29.5% | [6] -89.6% | [8] -43.7% | [9] 4.27% | [10] -12.3% | [11] -87.7% | [12] -9.51% | [14] -2.09% | [15] -85.3% | [16] -76.6% | [17] -68.6% | [18] -66.1%

COc1cc(/C=C2\C(=O)Nc3ccc(N(C)C)cc32)cc(OC)c1OC
inactive: [20] 21.8% | [2] 37.2% | [3] 24.3% | [6] 10.3% | [9] 17% | [12] 36.2% | [13] 11.4% | [14] 35% | [15] 21.5% | [17] 32.8% | [18] 43.4%
active: [4] -45% | [19] 7.29% | [7] -11% | [8] -3.91% | [10] 9.36% | [11] -17.1% | [16] -0.443%

O=c1c2sc3ccccc3c2nnn1-c1ccc(F)c(Cl)c1
active: [19] 4.36%
inactive: [20] 49.7% | [2] 58% | [3] 27.5% | [4] 47.3% | [6] 65.4% | [7] 64.1% | [8] 74.7% | [9] 56.7% | [10] 69.9% | [11] 39.5% | [12] 61.1% | [13] 59.1% | [14] 54.8% | [15] 67.3% | [16] 78.4% | [17] 58.1% | [18] 72.7%

O=C1C=CC(=O)N1CO
active: [20] -29.9%
inactive: [2] 130% | [3] 109% | [4] 168% | [5] 111% | [19] 131% | [6] 111% | [7] 109% | [8] 109% | [9] 116% | [10] 105% | [11] 100% | [12] 103% | [13] 117% | [14] 102% | [15] 114% | [16] 106% | [17] 120% | [18] 117%

COC(=O)c1ccc(NC(N)=NCCC(C)(C)c2ccc(C(F)(F)F)cc2)nc1
active: [20] 1.24% | [2] -30.9% | [8] -40% | [17] -77.3%
inactive: [3] 42.7% | [4] 58.7% | [19] 29.5% | [6] 79.3% | [7] 38.8% | [9] 37.8% | [10] 11.6% | [11] 67.3% | [12] 59.9% | [14] 36% | [16] 55.2% | [18] 35.2%

COc1ccc(C(=O)C(CN(C)C)c2ccccc2)cc1 (configuration not stated)
active: [7] 2.45% | [8] -63% | [9] -49.3% | [18] -44.9%
inactive: [20] 12.6% | [2] 45% | [3] 33.4% | [4] 18.6% | [19] 54.3% | [6] 14.2% | [10] 19.1% | [11] 25.1% | [12] 91.2% | [14] 52.4% | [15] 43.7% | [16] 33.8% | [17] 10.3%

COC(=O)c1cc(Cl)cc([N+](=O)[O-])c1O
inactive: [20] 68.9% | [2] 114% | [3] 123% | [4] 97.1% | [5] 112% | [19] 101% | [6] 107% | [7] 100% | [8] 94.9% | [9] 109% | [10] 110% | [11] 97.2% | [12] 108% | [14] 97.3% | [15] 106% | [16] 110% | [17] 114% | [18] 120%

C=CCN(CCOC(=O)c1ccc([N+](=O)[O-])cc1)CCOC(=O)c1ccc([N+](=O)[O-])cc1
inactive: [20] 92.3% | [2] 98.8% | [3] 96.2% | [4] 138% | [5] 98% | [19] 107% | [6] 110% | [7] 97.8% | [8] 105% | [9] 118% | [10] 111% | [11] 83.7% | [12] 108% | [13] 103% | [14] 85.4% | [16] 110% | [17] 88.8% | [18] 106%

COc1cc(/C=C/C(=O)c2c(C)nc3ccccc3c2C)ccc1OCCCOc1cc2c(cc1OC)C(=O)N1CCC[C@H]1C=N2
active: [20] -10.8% | [2] -37.2% | [3] -35.6% | [4] -83.7% | [5] -47.9% | [19] -47.6% | [6] -87% | [7] -1.91% | [8] -45.2% | [9] -25.9% | [10] -71.9% | [11] -76.8% | [12] -49.8% | [13] -66.4% | [14] -15.9% | [15] -98.8% | [17] -99.3% | [18] -63.1%

O=C(CSc1ccc(Cl)cc1)Nc1ccc(-c2nc3ccccc3s2)c(Cl)c1
inactive: [20] 34.3% | [2] 108% | [3] 93.8% | [4] 78.7% | [19] 22.3% | [6] 93.1% | [7] 84.5% | [8] 75.4% | [9] 39.6% | [10] 57% | [11] 79.1% | [12] 62.7% | [13] 52.9% | [14] 30.9% | [15] 79% | [16] 58.4% | [17] 63.2% | [18] 108%

CCCCCCCCCCCC1=NC(C)(C)CN1C(C)(C)CO
active: [7] -23.4% | [8] -84.4% | [9] 8.9% | [10] -29.3% | [15] 8.52% | [16] -69.5% | [17] -35.1% | [18] -5.89%
inactive: [20] 57.6% | [2] 62.7% | [3] 57.7% | [4] 56.3% | [5] 69.1% | [19] 90.3% | [6] 57.9% | [11] 49.3% | [12] 114% | [13] 21.4% | [14] 54.9%

COCCn1c(Nc2ccc(C(=O)NO)cc2)nc2ccccc21
inactive: [20] 34.6% | [2] 30.6% | [3] 81.5% | [4] 39.1% | [5] 82.3% | [19] 61.9% | [6] 62% | [7] 27.8% | [8] 51.6% | [9] 74.9% | [10] 44.1% | [11] 22.1% | [12] 69.6% | [14] 69.5% | [15] 47.4% | [16] 25.8% | [17] 73.6% | [18] 61.3%
